The campaign covered roughly 13,000 compounds. About 3,200 (25%) showed an effect of 50% or more. This is one part of the list.

This test deals with P. falciparum stage V gametocytes. Details: BacTiter-Glo ATP luminescence viability of purified stage V gametocytes in 384-well plates, per cent inhibition versus DMSO. Particulars: 48 h, 5 µM; inhibitor.
Regarding `CC(C)c1ccc(-c2noc(SCC(=O)N(C)c3ccc(F)cc3)n2)cc1` [TCMDC-124744], the “% Inhibition” value came to -3.802%. As for `CN1CCC[C@@H](Oc2cc3c(cc2Br)CCN3C(=O)Nc2ccc(-c3ccncc3)c(Cl)c2)C1` [TCMDC-139237], the “% Inhibition” value is reported as -19.19%. The figure for `CCN(CC)CCN(Cc1ccc(-c2ccc(C(F)(F)F)cc2)cc1)C(=O)Cn1c(CCc2cc(F)c(F)cc2F)nc(=O)c2ccccc21` [TCMDC-140949] is 56.5%; for `O=C(Nc1cccc(-c2csc(-c3nc4ccccc4[nH]3)c2)c1)c1cccnc1` [TCMDC-132403] it is 77.71%; for `Nc1ccc2nc(C=Cc3ccccc3)[nH]c2c1` [TCMDC-124430] it is 29.38%.

As to `CCc1sc(N2CCN(C)CC2)nc1C(=O)NCCc1ccc(Cl)c(Cl)c1` [TCMDC-134296], the “% Inhibition” value was found to be 25.24%. `CCN(CC)CCN(Cc1ccc(-c2ccc(C(F)(F)F)cc2)cc1)C(=O)Cn1c(CCc2cccc(F)c2F)nc(=O)c2sccc21` [TCMDC-140937]: the “% Inhibition” value is 80.29%. To `COC(=O)COc1cc(C(=O)NCCCCN2CCC(c3ccc4c(c3OC)CCCC4)CC2)ccc1-c1ccc(Cl)cc1` [TCMDC-134372] belongs 38.74%; to `Cc1cc(C)cc(-n2c(C)cc(/C=C3\SC(=Nc4ccc(Cl)cc4)NC3=O)c2C)c1` [TCMDC-124103], 64.96%.

Regarding `CN(C)CCCOc1ccc(CN2CC[C@H](NC(=O)c3ccc(Cl)c(Cl)c3)C2)cc1Cl` [TCMDC-140272], the “% Inhibition” value is given as 19.07%. For `CCNc1cc(C(=O)N[C@@H](Cc2ccccc2)[C@H](O)CNCc2cccc(-n3ccnc3)c2)cc(N2CCCC2=O)c1` [TCMDC-141686], the “% Inhibition” value is listed as 34.28%.

With `COc1ccc2nc(-c3ccccc3)cc(NCCN(C)C)c2c1` [TCMDC-123487], the “% Inhibition” value is -6.807%. The figure for `COc1cc2nc(C)nc(Nc3ccc4c(ccn4Cc4ccccc4)c3)c2cc1OC` [TCMDC-131924] is 19.01%; for `O=C(Nc1ccc(C(=O)OCC(c2ccccc2)c2ccccc2)cc1)N[C@@H](Cc1ccc(O)cc1)C(=O)NC1CCN(Cc2ccc(O)cc2)C1` (stereo partly shown) [TCMDC-135362] it is 9.298%; for `CC(=O)N1N=C(c2[nH]c3ccc(Br)cc3c2C)OC1c1ccccc1` (stereo not drawn) [TCMDC-124752] it is 9.307%. To `CCOC(=O)c1[nH]c(-c2ccc(-c3ccccc3)cc2)nc1N` [TCMDC-131797] belongs -4.943%; to `Oc1ccc2c(c1NCC1CCCCC1)CCCC2` [TCMDC-138157], -18.15%. To `Cc1cc(NCCc2ccc(O)cc2)nc(NCC(c2ccccc2)c2ccccc2)n1` [TCMDC-138305] belongs 99.17%; to `COc1ccc2nccc([C@@H](O)CN3CCC(NCc4cnc5c(c4)NC(=O)CS5)CC3)c2c1` [TCMDC-141230], 6.568%.

For the compound `COc1cc2nc(N3CCC(CNCc4ccc(-c5ccc(C(F)(F)F)cc5)cc4)CC3)nc(N)c2cc1OC` [TCMDC-138757], the “% Inhibition” value was 94.11%. `N#Cc1cccc(NC(=O)Nc2cccc(-c3ccc(-c4nc5ccc(C(F)(F)F)cc5[nH]4)cc3)c2)c1` [TCMDC-133191]: the “% Inhibition” value stood at -49.97%. Consider `COCCn1c(SC(C)C(=O)Nc2cc(C(F)(F)F)ccc2Cl)nc2ccccc2c1=O` (stereo not drawn) [TCMDC-125030], for which the “% Inhibition” value is 60.86%. In the case of `CC(=O)NCC(=O)NC1=NC(C)(C)N(OCc2ccc3ccccc3c2)C(N)=N1` [TCMDC-131579], the “% Inhibition” value is 9.815%. The figure for `Nc1nc(N)c2c(ccc3c2ccn3CCCC(F)(F)F)n1` [TCMDC-138622] is 32.41%.

Consider `COc1ccc(CNCc2cccc(-c3cccc(-c4nc5cccc(C)c5[nH]4)c3)c2)cc1.O=C(O)C(F)(F)F` [TCMDC-132732], for which the “% Inhibition” value is recorded as -64.2%. For the compound `CCC(Nc1noc(-c2c(-c3ccccc3)noc2C)n1)c1ccccc1` (stereo not shown) [TCMDC-134200], the “% Inhibition” value is recorded as 3.321%. The figure for `CC1=C(C(=O)OC(C)C)C(c2ccccc2Cl)C2=C(CC(c3ccccc3)CC2=O)N1` (stereo not drawn) [TCMDC-125608] is 34.25%; for `CCOc1ccc2nc(C)cc(NN=Cc3ccccc3[N+](=O)[O-])c2c1` [TCMDC-142048] it is 91.47%; for `O=C(CCc1ccco1)NC1CCN(CC2(c3ccc(Cl)cc3)CCC2)CC1` [TCMDC-124834] it is 42.25%.

`FC(F)(F)c1ccc2[nH]c(-c3ccc(-c4cccc(CNCc5cnn(-c6ccccc6)n5)c4)cc3)nc2c1.O=C(O)C(F)(F)F` [TCMDC-132971]: the “% Inhibition” value was found to be -20.04%. With `O=C(N[C@H]1CCN(CCc2ccc(O[C@H]3CCNC3)c(Cl)c2)C1)c1ccc(Cl)c(Cl)c1` [TCMDC-141068], the “% Inhibition” value is 47.4%. The figure for `Cc1cc(Nc2cccc(Cl)c2)nc2ccc(NC(=O)c3ccc(=O)[nH]c3)cc12` [TCMDC-125285] is -92.28%; for `CC(C)(C)c1ccc(O)c(CNC2CCCCC2)c1` [TCMDC-125856] it is 17.68%. For the compound `O=C(/C=C/c1ccc(Cl)c(Cl)c1)NCCCCCN1CCCC(CNC(=O)/C=C/c2ccccc2)C1` (stereo not shown) [TCMDC-139582], the “% Inhibition” value is listed as 30.13%. The figure for `CCOc1cc2ccccc2cc1CNCCCCCCNCc1cc2ccccc2cc1OCC` [TCMDC-137940] is 69.35%; for `COc1ccc(NC(=O)[C@H](CC(C)C)Nc2cc(C)nc(NCCc3ccc(F)cc3)n2)cc1` [TCMDC-134793] it is 11.38%. To `Fc1cccc(COc2ccc(Nc3ncnc4cc(/C=C/[C@@H]5CCCN5)sc34)cc2Cl)c1` [TCMDC-134401] belongs 10.77%; to `N#Cc1ccc(-c2cnc3ccc(NCCc4cccnc4)nn23)cc1` [TCMDC-136679], 23.92%; to `Cl.Nc1ccnc2ccc(OCCCCCCc3ccccc3)cc12` [TCMDC-139072], -2.454%. To `COc1ccc2nc(-c3ccccc3)cc(NN=Cc3ccc([N+](=O)[O-])cc3)c2c1` [TCMDC-142045] belongs 15.04%; to `NS(=O)(=O)Cc1cccc(-c2ccnc3ccc(-c4cccc(S(N)(=O)=O)c4)cc23)c1` [TCMDC-134159], 58.63%; to `C=CCn1c(Sc2ccc(C#N)c([N+](=O)[O-])c2)nnc1-c1cccc(Cl)c1` [TCMDC-135595], 80.55%.

Take `CCCCCn1c(Sc2ccc(C#N)c([N+](=O)[O-])c2)nnc1-c1cccc(Cl)c1` [TCMDC-135593]: the “% Inhibition” value is given as -8.18%. To `COC(=O)c1cccc(CNCc2cccc(-c3csc(-c4nc5ccccc5[nH]4)c3)c2)c1` [TCMDC-132943] belongs -44.21%; to `CNc1ccc(CNCc2cccc(-c3ccc(-c4nc5c(C)cccc5[nH]4)cc3)c2)cc1` [TCMDC-132979], -24.36%. The figure for `O=C(O)CNCC(O)c1ccccc1` (stereo not drawn) [TCMDC-131775] is 4.722%. To `Cc1cccc2nc(-c3ccc(-c4ccc(C(=O)NCCN5CCCC5)cc4)s3)[nH]c12` [TCMDC-132316] belongs 46.47%; to `O=C(Nc1cccc(-c2cccc(-c3nc4ccccc4[nH]3)c2)c1)c1csnn1` [TCMDC-136898], 1.573%.

Take `Cc1cccc2[nH]c(-c3cccc(-c4ccc(NC(=O)COc5ccccc5C(N)=O)cc4)c3)nc12` [TCMDC-132131]: the “% Inhibition” value came out at 84.32%. Take `CCc1sc(-c2ccc(C(C)(C)C)cc2)nc1C(=O)NCCCN1CCCC1=O` [TCMDC-133692]: the “% Inhibition” value is on record as 75.07%.

Consider `CCc1cc(NC(=O)Nc2ccnc3ccccc23)ccc1OC` [TCMDC-139354], for which the “% Inhibition” value is 1.366%. To `CCN1CCN(c2ccc(NC(=O)c3cc4c(C)nn(-c5ccccc5)c4s3)cc2C)CC1` [TCMDC-125105] belongs 8.854%; to `Cc1[nH]c(/C=C2\C(=O)Nc3ccc(S(=O)(=O)Cc4c(Cl)cccc4Cl)cc32)c(C)c1C(=O)N1CCC[C@@H]1CN1CCCC1` [TCMDC-125885], 103.4%; to `COc1cc2c(c(Cl)c1OC)CCN(C(=O)C(F)(F)F)CC2c1ccccc1` (stereo not drawn) [TCMDC-132071], 93.25%.

With `Cc1ccc(NC(=O)c2ccc(CN3CCCN(CCC(C)C)CC3)cc2)cc1C` [TCMDC-136443], the “% Inhibition” value turned out to be -19.3%. In the case of `COC(=O)c1ccc2nc(-c3cc(OC)c(O)c(C(=O)NC4CCN(Cc5ccccc5)CC4)c3)[nH]c2c1` [TCMDC-140427], the “% Inhibition” value is 6.107%. As for `N#Cc1ccc2c(c1)CCN(CCC1CCC(NC(=O)/C=C/c3cnc4ccccc4c3)CC1)CC2` (stereo not shown) [TCMDC-139662], the “% Inhibition” value is on record as -42.99%. In the case of `CN1CCCN(c2ccnc3cc4c(cc23)N(C(=O)c2ccc(Cl)cc2Cl)CC4)CC1` [TCMDC-140241], the “% Inhibition” value is recorded as 126.7%. The figure for `O=C(Nc1ccc(-c2cccc(-c3nc4ccc(F)cc4[nH]3)c2)cc1)c1ccncc1` [TCMDC-136957] is -5.175%; for `O=C(Nc1ccc(CN2CCCCC2)cc1)c1ccc(COc2ccc([N+](=O)[O-])cc2)o1` [TCMDC-123727] it is -23.78%; for `COc1ccc2ncc(F)c(CCN3CC(O)C(CNCc4ccc(F)cc4)C3)c2n1` (stereo not drawn) [TCMDC-136527] it is 13.85%. Turning to `N=C(N)c1ccc(C(=O)Nc2cccc(C(=N)N)c2)cc1` [TCMDC-137804], the “% Inhibition” value was found to be 7.039%. Consider `CCC(C)(C)c1ccc(OCC(O)CN2CCCCC2)c(C(C)(C)CC)c1` (stereo not shown) [TCMDC-123833], for which the “% Inhibition” value is 2.758%. The figure for `CCCCCCn1c2c(c(=N)c3c1CCC3)CCCC2` [TCMDC-124215] is 19.97%.

Source of the values: publication PMC4552634, “A New Set of Chemical Starting Points with Plasmodium falciparum Transmission-Blocking Potential for Antimalarial Drug Discovery” (PLoS ONE, 2015).
